From PubChem BioAssay AID1347156 (National Center for Advancing Translational Sciences (NCATS), 2019)
Results filed as inconclusive are left out. Activity calls are given as the source filed them. The call rests on the fitted dose curve; in most records, active means well fitted cell-killing curve with a large enough effect; inconclusive means small, poorly fitted or top-dose-only effect; inactive means flat fitted curve, though single readings scatter.

assay: DAPI mCherry counterscreen qHTS for Zika virus inhibitors; settings: Vero cells, DAPI nuclear count cytotoxicity, imaging 48-72 h, infected with Zika reporter virus, MOI 1; series mostly up to 32.6 µM; activity change, negative = cell loss: at the top concentration; further: nearly all actives have a fitted effect of over 55% in size
How it was run: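 Vero cells (5,000/well), plated overnight, given compounds then recombinant ZIKV-mCherry at MOI 1 for 48-72 hrs at 37 degrees C; PFA-fixed, Hoechst-stained and imaged; nuclei counted and mCherry-positive cells scored as percent infection.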
On the % scale 0 is the no-effect control and ±100 the full control effect; potency means the concentration at half of the fitted maximal effect.

Structure (SMILES) | Potency | activity change, negative = cell loss
CC(C)(C)Sc1c(CC(C)(C)C(=O)O)n(Cc2ccc(Cl)cc2)c2ccc(OCc3ccc4ccccc4n3)cc12 | 35.5 µM (active) | 
COc1cc(Nc2nc3ccccc3nc2NS(=O)(=O)c2ccc(NC(=O)c3ccc(C)c(OC)c3)cc2)cc(OC)c1 | 4.47 µM (active) | 
C/C(=C\CC/C(C)=C/CC[C@]1(C)CCc2cc(O)cc(C)c2O1)CC/C=C(\C)C(=O)O | 14.1 µM (active) | 
CC1(COc2ccc(CC3SC(=O)NC3=O)cc2)CCCCC1 (centres undefined) | 31.6 µM (active) | 
COc1ccc(Cl)c(Nc2nc3ccccc3nc2NS(=O)(=O)c2cccc(NC(=O)C(C)(C)N)c2)c1 | 22.4 µM (active) | 
COc1ccc(/C=C(\C#N)c2nc(-c3cc4c(ccc5ccccc54)oc3=O)cs2)cc1O | 1 µM (active) | 
CC1CCN(C(c2ccc(F)cc2)c2ccc(C(C)C(=O)O)cc2-c2ccc(C(F)(F)F)cc2)CC1 (centres undefined) | 8.91 µM (active) | 
O=C(Nc1cccc(C(=O)OCc2cc(=O)n3nc(C4CC4)sc3n2)c1)c1ccc(F)cc1 |  | -8.64% (inactive)
Cc1ccc(S(=O)(=O)Nc2cc(SCC(=O)O)c(O)c3ccccc23)cc1[N+](=O)[O-] | 8.91 µM (active) | 
